This is part of a sample that, as a whole, favours compounds with a hit. Of some 83,000 tested, about 20% had one in any assay.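 Single-concentration screen, 48 h exposure, 96-well plates. Endpoint: percent growth. Below 10 = active.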 Values without a mark were called inactive. Activity calls are given as the source filed them.

The text below walks through data of PubChem BioAssay (NCI).

The test system of the test is MDA-MB-468 breast. The experiment in a line: NCI-60 one-dose screen, 48 h (100 = growth as untreated, 0 = no growth, -100 = all killed). The note with it: 10 µM unless noted.
For `CCC1=C[C@@H]2C[C@]3(C(=O)OC)c4[nH]c5ccccc5c4CC[N@+](CC(=O)Nc4cc5c(cc4OC)N(C)[C@H]4[C@@](O)(C(=O)OC)[C@H](OC(C)=O)[C@]6(CC)C=CCN7CC[C@]54[C@@H]76)(C2)[C@H]13`, the growth was 111%. Under `Cc1cc(N/N=C/c2nc(-c3ccccc3)oc2C)c2cc(Cl)ccc2n1` stands -74.7% (active); under `COc1cc2c3c(n(CCCNCC4CC4)c(=O)c2cc1OC)-c1cc2c(cc1C3=O)OCO2`, 41.4%; under `c1ccc(CNc2nc(Nc3ccc(-c4nc5ccccc5[nH]4)cc3)c3cn[nH]c3n2)cc1`, -22% (active). Under `c1ccc2nc(Cn3cc[n+](Cc4ccc5ccccc5n4)c3)ccc2c1` stands 1.53% (active); under `CN(C)C(C)(C)CC(C)(C)C`, 116%; under `COc1cc(CN2CCO[C@H](COc3cccc(F)c3)C2)ccc1Cl`, 11.4%. For `CCCCCc1c(C)[nH]c(/C=C2\N=C(c3ccc[nH]3)C=C2Oc2ccc(Cl)cc2)c1C`, the growth is -16.4% [100 µM] (active). The same measure for `CNC(=O)c1cc(Oc2cccc3nc(NC(=O)Nc4cc(C(F)(F)F)cc(C(F)(F)F)c4)ccc23)ccn1`: 32%. On to `O=C(Nc1nn2c(-c3cc(C(F)(F)F)cc(C(F)(F)F)c3)nnc2s1)C1CCCC1`, for which the growth is -17.2% (active). The same measure for `COc1ccc(-c2ccc3cnc4sc(-c5ccc(OC)cc5)nc4c3n2)cc1`: 96.5%; for `O=[N+]([O-])c1ccc(C(c2ccccc2)c2ccccc2)cc1`: 101%. With `CCOC(=O)CSc1nc(-c2cc(OC)ccc2OC)cc(-c2ccc(OC)cc2)c1C#N`, the growth is 92.7%.

As for `COc1ccc(C(=O)Nc2ncc(Cc3cccc(Cl)c3)s2)cc1OC`, the growth is -1.51% (active). The same measure for `N#Cc1ccc(O)c(C2=NCC(Cc3ccccc3)O2)c1` (stereo not given): 33.5%. Turning to `N#Cc1c(N)nc(Cl)c(C#N)c1C(=O)c1ccccc1`, the growth is -6.56% (active). Under `Clc1cc(Cl)c(OCC#CI)cc1Cl` stands -26% (active).

Turning to `Nc1nc2c(nnn2C2CC(O)C(CO)O2)c(=O)[nH]1` (stereo not given), the growth is 22.8%. Turning to `COc1cccc(C(=O)NC(c2ccc(C)cc2)c2cc(Cl)c3cccnc3c2O)c1` (stereo not given), the growth was -8.72% (active). Under `OC(c1cc2cc(Cl)ccc2c2cc(C(F)(F)F)ccc12)C1CCCCN1` (stereo not given) stands -82.2% (active); under `N#Cc1c(N)[nH]c(S)c1C#N`, 103%; under `CC(C)(C)c1ccc(OP(=S)(N/N=C/c2ccccc2O)Oc2ccc(C(C)(C)C)cc2)cc1`, 35.4%. For `Cc1cc(C)cc(Nc2nccc(-c3c(-c4ccc(F)cc4)ncn3C3CCNCC3)n2)c1`, the growth was -29.9% (active).

On to `CCN(CC)CCn1c2ccc(O)cc2c2sc3cc(O)ccc3c(=O)c21`, for which the growth was 47.8%. Turning to `CCCCCc1ccc(S(=O)(=O)Nc2cccc(-c3csc(NC(=O)CN4CCN(CCO)CC4)n3)c2)cc1`, the growth is 84.8%. The same measure for `COc1cc(NCCCN=C(N)NC(N)=NC(C)C)c2ncccc2c1`: -34.2% (active); for `Fc1ccc(Cn2cc(CSc3nc4ccccc4o3)nn2)cc1`: 109%; for `O=C(Cc1ccc(OCc2ccccc2)cc1)NCc1ccc2c(c1)OCO2`: 81.5%. Under `C/C(=N\NC(=O)CSc1nc2ccccc2c(=O)n1Cc1ccc(S(N)(=O)=O)cc1)c1ccc(F)cc1` stands 114%; under `CCc1cccc(NC(=O)CNc2cc(S(=O)(=O)N(C)C)cc(C)c2C)c1`, 87.3%. The same measure for `O=C1NC(=O)/C(=C/c2ccc(OCc3cc4ccccc4nc3Cl)cc2)S1`: 92%; for `O=C1c2ccccc2CCC12OC2c1cn(-c2ccccc2)nc1-c1ccc(Cl)cc1` (stereo not given): 92.5%; for `Oc1ccc(CSc2nnc(-c3ccncc3)n2-c2ccccc2)c2cccnc12`: 14.2%. With `COc1ccc2c(c1)C(C)Cc1c(Cl)ncnc1N2C` (stereo not given), the growth is -47.7% (active). Consider `CC1=C(O)C(=O)CC1`, for which the growth was 104%. Under `Nc1ccccc1SC1CC(=O)N(c2ccc(Cl)c(Cl)c2)C1=O` (stereo not given) stands 80.4%; under `CC(C)N(CCOc1ccc(-c2nc3sccn3c2-c2ccnc(S(C)(=O)=O)n2)cc1)C(C)C`, 9.31% (active). Under `c1cc[n+](Cc2c3ccccc3cc3c2ccc2ccccc23)cc1` stands -40.5% (active). As for `C=C(C)[C@@H]1CC[C@]2(C(=O)O)CC[C@]3(C)[C@H](CC[C@@H]4[C@@]5(C)C/C(=C/c6ccccn6)C(=O)C(C)(C)[C@@H]5CC[C@]43C)[C@@H]12`, the growth was 9.64% (active).

`Cc1ccc2c(n1)C(=O)C(Cl)=C(Nc1cccc(C)c1C)C2=O`: the growth was -63.3% (active).
